RPL19A TOR yeast – RPL19A-GFP expression modulators in yeast, primary screen, cell-based, S. cerevisiae, multiplex flow cytometry, MLPCN | S. cerevisiae RPL19A-GFP strain, 3 h; hits give low values | percent response vs DMSO, % at 10 µM | 330,000 tested, 0.3% active | AID 2025, 2009;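 active means percent response vs DMSO below 50%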;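 further: median channel GFP fluorescence of the barcoded RPL19A-GFP strain; lower means less RPL19A-GFP as with rapamycin TOR inhibition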
MEP2 TOR yeast – modulators of MEP2-GFP levels in yeast, primary screen, S. cerevisiae, multiplex flow cytometry, MLPCN library | AID 2016, 2009 | S. cerevisiae MEP2-GFP strain, 3 h; 100% = DMSO control level | GFP response vs DMSO, % at 10 µM | 330,000 tested, 0.51% active;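 active means GFP response versus DMSO above a set limit, roughly screen mean plus 3 SD, cut at about 180% in these data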;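 further: median GFP fluorescence of the barcode-gated MEP2-GFP cells per well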
CIT2 TOR yeast – modulators of CIT2-GFP expression in yeast, primary screen, S. cerevisiae, GFP fusion, multiplex flow cytometry, MLPCN library; GFP response vs DMSO, % at 10 µM; S. cerevisiae CIT2-GFP strain, 3 h; 100 means same as DMSO wells; 320,000 tested, 0.065% active;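 active means GFP response relative to DMSO above a set limit, near the screen mean plus 3 SD, cut at about 150% in these data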;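 further: ratio of well median GFP fluorescence to mean of DMSO wells on the plate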
LAP4-GFP MLPCN – modulators of LAP4-GFP expression in yeast, primary screen, S. cerevisiae, multiplex flow cytometry, MLPCN library; 3 h; median GFP as percent of DMSO wells; GFP response vs DMSO, % at 10 µM; 320,000 tested, 0.34% active; AID 2023, 2009;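 active means GFP response vs DMSO above a set limit, about the screen mean plus 3 SD, cut at about 150% in these data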
Myeloid diff MLP – induction of myeloid progenitor differentiation, primary screen, cell-based, flow cytometry, MLPCN library; ER-HoxA9 myeloid progenitors, lysozyme-GFP differentiation; calls only at 10 µM; 360,000 tested, 1% active;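 active means normalized GFP-positive differentiation at or above the plate's own cutoff, the solvent-only control mean plus 3 SD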;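 further: cells exposed to compound for four days before flow analysis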
AGP1-GFP MLPCN – modulators of AGP1-GFP expression in yeast TOR pathway, primary screen, cell-based, multiplex flow cytometry, S. cerevisiae, MLPCN library; 320,000 tested, 0.02% active; 3 h; GFP as percent of DMSO wells; GFP response vs DMSO, % at 10 µM;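 active means GFP response relative to DMSO above a set limit, near screen average plus 3 SD, cut at about 150% in these data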;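 further: median GFP channel fluorescence of the gated AGP1 strain per well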
Myeloid diff CP1 – inducers of myeloid progenitor differentiation, confirmation, cell-based, GFP/Mac1 flow cytometry, cherry pick 01; shares compounds with Myeloid diff MLP; ER-HoxA9 myeloid progenitors, GFP/Mac1 double-positive flow; calls only; 2,300 tested, 2% active; AID 651706, 2012;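 active means share of green or green-and-red cells above 9 and 9% in run 1 or 4 and 3% in run 2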
GFP autofluor – counter-screen for myeloid differentiation promoters: compound fluorescence; shares compounds with Myeloid diff MLP; ER-HoxA9 myeloid progenitors, no estrogen, GFP autofluorescence flow cytometry; vehicle wells 0%, positive control 100%; fluorescence response, % (concentration not given with the values); 2,300 tested, 7.4% active; AID 651707;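 active means over 5% cells positive for green fluorescent reporter, or over 2% positive for both it and APC stain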
Of the large screens only hits and unclear results are named; the others gave an inactive call (follow-up assays come after a bar, where shown). An excerpt weighted towards active compounds, which were near 1.8% of everything screened.

Nc1ccc(S(=O)(=O)Nc2ncccn2)cc1	none
Clc1ccc(Cn2ncc3c(N4CCN(c5ccccc5)CC4)ncnc32)cc1	Myeloid diff MLP active (no result: RPL19A TOR yeast, MEP2 TOR yeast, CIT2 TOR yeast, LAP4-GFP MLPCN, AGP1-GFP MLPCN) | Myeloid diff CP1 active | GFP autofluor inactive
C=CCc1c(C)nc(-c2ccccc2)nc1Nc1ccccc1O	Myeloid diff MLP active | Myeloid diff CP1 inactive | GFP autofluor 63
CC(C)CC(C(=O)NCC1CCCO1)N(C(=O)Cn1nnc(-c2ccc(F)cc2)n1)c1cccc(C(F)(F)F)c1 (stereo unspecified)	none
CC(=O)N1c2ccc(S(=O)(=O)NCc3ccco3)cc2CC1C (stereo unspecified)	Myeloid diff MLP active | Myeloid diff CP1 inactive | GFP autofluor inactive
Cc1ccc(C(=O)CSc2nnc(-c3ccncc3)n2C)cc1	none
CN(C)C(CNC(=O)c1cccc(S(=O)(=O)Nc2ccccc2Cl)c1)c1ccccc1 (stereo unspecified)	none (no result: RPL19A TOR yeast, MEP2 TOR yeast, CIT2 TOR yeast, LAP4-GFP MLPCN, AGP1-GFP MLPCN)
C/C(=N\OC(=O)c1ccc(F)cc1)c1sc(-c2ccc(Cl)cc2)nc1C	none
COC(=O)c1ccc(N2Cc3ccccc3/C2=N\C(=O)Nc2ccccc2)cc1	none
Cc1cc(NC(=O)CSc2n[nH]c(CC(C)C)n2)no1	none (no result: AGP1-GFP MLPCN)
CCOc1ccc2c(c1)ncn2Cc1ccccc1	none
Cc1ccc(S(=O)(=O)N/N=C\C=C\c2ccccc2)cc1	none (no result: Myeloid diff MLP) | Myeloid diff CP1 inactive | GFP autofluor inactive
O=C(NCc1ccc(-c2nc3ccccc3s2)cc1)c1cc2ccccc2o1	none (no result: RPL19A TOR yeast, MEP2 TOR yeast, CIT2 TOR yeast, LAP4-GFP MLPCN, AGP1-GFP MLPCN)
COc1cccc2c1OC[C@@H](CO)[C@H]2N(C)C(=O)Nc1ccc(Cl)cc1Cl	none (no result: CIT2 TOR yeast) | Myeloid diff CP1 inactive | GFP autofluor inactive
CC(=O)c1ccc(N2Cc3ccccc3/C2=N\C(=O)Nc2ccc(Cl)cc2)cc1	none | Myeloid diff CP1 inactive | GFP autofluor inactive
Cc1ccc2nsnc2c1NC(=O)c1ccc([N+](=O)[O-])o1	Myeloid diff MLP active | Myeloid diff CP1 inactive | GFP autofluor inactive
C[C@@H]1[C@H](c2ccccc2)Oc2ccc(Cl)cc2S(=O)(=O)N1CC1CCCN1C(=O)OC(C)(C)C (stereo partly specified)	none (no result: RPL19A TOR yeast, MEP2 TOR yeast, CIT2 TOR yeast, LAP4-GFP MLPCN, AGP1-GFP MLPCN)
O=C(COc1ccccc1)Nc1nc(-c2cccs2)cs1	none
CC(=O)C(Cc1cnc(Cl)s1)(Cc1cnc(Cl)s1)C(C)=O	none
COc1ccccc1NC(=O)C(NC(=O)c1ccc(C)cc1)c1ccccc1 (stereo unspecified)	none
Cc1ccc(CNC(=O)c2nnn(-c3cccc(C)c3)c2N)cc1	none
COC(=O)CSc1nnc(-c2ccc(S(=O)(=O)N3CCCCC3)cc2)o1	Myeloid diff MLP active | Myeloid diff CP1 inactive | GFP autofluor inactive
Cc1cc(C)n2nc3nc4c(cc3c2n1)CCCC4	none | Myeloid diff CP1 inactive | GFP autofluor inactive
O=C(CN1CCCCCC1)Nc1ccccc1F	Myeloid diff MLP active | Myeloid diff CP1 inactive | GFP autofluor inactive
Cc1ccc(Cl)cc1N1CCN(Cc2nc3c(c(=O)[nH]c(=O)n3C)n2CCc2ccccc2)CC1	none | Myeloid diff CP1 inactive | GFP autofluor inactive
c1ccc(Cn2ncc3c(N4CCCCC4)ncnc32)cc1	none (no result: AGP1-GFP MLPCN)
CC(CNC(=O)C1CCCCC1)NC(=O)C1CCCCC1 (stereo unspecified)	Myeloid diff MLP active | Myeloid diff CP1 inactive | GFP autofluor inactive
COc1ccc(-n2c(N)c(C(=O)NCc3ccco3)c3nc4ccccc4nc32)cc1OC	Myeloid diff MLP active | Myeloid diff CP1 inactive | GFP autofluor inactive
CCOC(=O)c1c(C)c(C(=O)NCc2cccs2)c(C)n1C	none | Myeloid diff CP1 inactive | GFP autofluor inactive
Cc1cc(C)cc(NC(=O)CCN2CCCC2)c1	Myeloid diff MLP active | Myeloid diff CP1 inactive | GFP autofluor inactive
O=C1CNC(=O)c2c(nc3n2CCC3)N1	none
CN(Cc1ccccc1)C(=O)CCN1C(=O)c2cccc([N+](=O)[O-])c2C1=O	none (no result: RPL19A TOR yeast, MEP2 TOR yeast, CIT2 TOR yeast, LAP4-GFP MLPCN, AGP1-GFP MLPCN)
Cc1cc(Cl)c(C)c(S(=O)(=O)N2CCN(C(=O)C3CCCO3)CC2)c1Cl (stereo unspecified)	Myeloid diff MLP active | Myeloid diff CP1 inactive | GFP autofluor inactive
C=CCc1c(C)nc(-c2ccccc2)nc1N/N=C/c1ccccc1	none
O=[N+]([O-])c1cc(-c2ccc(C(=S)N3CCOCC3)o2)ccc1Cl	Myeloid diff MLP active | Myeloid diff CP1 inactive | GFP autofluor inactive
CCCCNc1c(-c2ccc(SC3CCCCC3)cc2)nc2ccccn12	none
CCOCCn1c(CN(Cc2ccccc2)Cc2ccccc2)nc2c1c(=O)[nH]c(=O)n2C	Myeloid diff MLP active | Myeloid diff CP1 inactive | GFP autofluor inactive
CCn1c(SCC(=O)N2CCN(c3ccc(F)cc3)CC2)nc2ccccc2c1=O	none | Myeloid diff CP1 inactive | GFP autofluor inactive
Cn1c(=O)c2c(SCC(=O)c3ccccc3)nc(C3CC3)nc2n(C)c1=O	none | Myeloid diff CP1 inactive | GFP autofluor inactive
CC1CCN(c2ccc3c(c2)S(=O)(=O)c2cccc(C(=O)NC4CCCCC4)c2C3=O)CC1	Myeloid diff MLP active | Myeloid diff CP1 inactive | GFP autofluor inactive
CN(C)S(=O)(=O)c1ccc(Cl)c(NC(=O)COC(=O)/C=C/c2ccc3ccccc3n2)c1	none
CNCCCOc1ccc(C)cc1OC	none | Myeloid diff CP1 inactive | GFP autofluor inactive
O=S(=O)(NCc1ccco1)c1ccc2c(c1)Cc1ccccc1-2	none | Myeloid diff CP1 inactive | GFP autofluor inactive
CCOc1ccc(C(c2c(NC(=O)c3ccccc3)sc(C)c2C)N2CCN(C)CC2)cc1 (stereo unspecified)	none
Cc1ccccc1CN(c1ccc(C(=O)Nc2ccccc2C(=O)NCc2ccco2)cc1)S(C)(=O)=O	none | Myeloid diff CP1 inactive | GFP autofluor inactive
Cc1ccc(C)c(N(CC(=O)NC2CCCC2)C(=O)c2oc(C(C)(C)C)cc2C)c1	none | Myeloid diff CP1 inactive | GFP autofluor inactive
CCCNC(=O)C1(C)CCCN(C(=O)c2ccc(OC)cc2OC)C1 (stereo unspecified)	none (no result: RPL19A TOR yeast, MEP2 TOR yeast, CIT2 TOR yeast, LAP4-GFP MLPCN, AGP1-GFP MLPCN)
COCCCn1c(=N)c(C(=O)NCC2CCCO2)cc2c(=O)n3cccc(C)c3nc21 (stereo unspecified)	CIT2 TOR yeast inconclusive, AGP1-GFP MLPCN inconclusive
Cc1ccccc1NC(=O)CSc1nc(Nc2ccccc2)nc(N2CCOCC2)n1	RPL19A TOR yeast inconclusive, MEP2 TOR yeast inconclusive, LAP4-GFP MLPCN inconclusive (no result: AGP1-GFP MLPCN)
O=C(CN1C(=O)C2CCCCC2C1=O)N1CCN(c2ccc(F)cc2)CC1 (stereo unspecified)	Myeloid diff MLP active | Myeloid diff CP1 inactive | GFP autofluor inactive

Assay outcomes as filed in PubChem.
